Compounds with a hit are over-represented: about 2.9% of the library has one in this group of screens.
PLCg1 inh – PLC-gamma1 (human) inhibition, primary screen; purified PLC-gamma1, fluorogenic substrate, fluorescence; inhibition, % at 12.2 µM; hit rate 0.84% among 370,000; in the data active = inhibition above about 9.5%
ADAM10 inh – inhibitors of human ADAM10; O14672; recombinant ADAM10, EDANS/DABCYL FRET peptide cleavage, 3 h; inhibition, % at 7 µM; hit rate 0.62% among 370,000; AID 720582;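 active = inhibition above a per-campaign cutoff equal to the mean of compounds falling between control-based bounds plus 3 SD, cut at about 20% in these data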
PLC-beta3 inh – blocks human PLC-beta3 enzyme activity; AID 720704; hit rate 0.18% among 370,000; Purified PLC-beta3, fluorogenic substrate, fluorescence; inhibition, % at 12.2 µM; Q01970; in the data active = inhibition above about 11%
ADAM17 inh – ADAM17 inhibition, QFRET primary screen; P78536; recombinant ADAM17, EDANS/DABCYL FRET peptide cleavage; inhibition, % at 6.95 µM; hit rate 0.83% among 370,000;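 active = inhibition above the mean of compounds lying between control limits plus 3 SD, set per campaign, cut at about 8.5% in these data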
KLK7 zymogen act – activates the human kallikrein-7 zymogen; purified proKLK7, EDANS-DABCYL substrate fluorescence; 100% is mature enzyme control, 0% vehicle; activation, % at 7 µM; hit rate 0.9% among 370,000;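 active = activation above the mean of all tested compounds plus 3 SD, computed per campaign excluding outliers beyond control limits, cut at about 13% in these data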
KLK7 act conf – confirmation of human kallikrein-7 zymogen activators. shares compounds with KLK7 zymogen act. purified proKLK7, EDANS-DABCYL substrate fluorescence; scaled: vehicle 0, mature enzyme 100. activation, % at 7 µM. hit rate 68% among 3,200. AID 686949;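 active = activation, as change over the incubation, above the mean of all tested compounds plus 3 SD, cut at about 13% in these data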
EDANS-DABCYL int – fluorescence interference counter-screen for KLK7 activators | hit rate 80% among 3,200 | activation, % at 7 µM | shares compounds with KLK7 zymogen act | EDANS-DABCYL substrate fluorescence interference, no enzyme, 4 h; solvent 0%, active enzyme control 100% | AID 686952;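 active = activation above the all-compound mean plus 3 SD, ignoring values outside control-based bounds, cut at about 4.8% in these data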;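 also: value is the 4 h activation minus the activation read at time zero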
EDANS interf – optically interferes with EDANS-DABCYL fluorescence, kallikrein-7 activator counter-screen. shares compounds with KLK7 zymogen act. EDANS-DABCYL peptide fluorescence interference, no enzyme. EC50, µM. hit rate 20% among 250. AID 720493;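 active = compounds that raise the fluorescence signal in this interference counterscreen, with EC50 at or below 10 µM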;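 also: intact quenched peptide substrate alone read at 355 nm excitation and 520 nm emission; signal is fluorescence gain from T0 to T4 after four hours at room temperature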
Each line names hits and unclear results; the compound was inactive in the other large screens (follow-up assays come after a bar, where shown).

COc1cc(Cn2c3ccc(NC(=O)CC(C)C(F)(F)F)cc3c(=O)n2C)ccc1F (stereo not drawn)	KLK7 zymogen act 17 | KLK7 act conf inactive | EDANS-DABCYL int inactive
Cc1ccc(CNC(=O)/C=C/[C@H]2O[C@@H](n3cc(C)c(=O)[nH]c3=O)C[C@@H]2O)o1	none
CCc1c(C)c2cc(Cl)c(O)c(CN(C)C)c2oc1=O	KLK7 zymogen act 80 | KLK7 act conf 66 | EDANS-DABCYL int 67
CC[C@@H]1C(c2ccccc2)=NN(c2ccccc2)[C@H]1C(=O)N1CCOC1=O	KLK7 zymogen act 186.8 | KLK7 act conf 161.1 | EDANS-DABCYL int 131.2
O=S(=O)(NCC1CCCO1)c1ccc(Cl)c2ccccc12 (stereo not drawn)	none
Cc1cccc(CNC(=O)c2ccc3c(c2)N(C)CCS3)c1	KLK7 zymogen act 17.9 | KLK7 act conf inactive | EDANS-DABCYL int inactive
COc1ccc(C(=O)Cc2ccccc2)cc1OC	none
COc1ccc(C(=O)COc2ccc3ccc(=O)oc3c2)cc1	none
COc1ccc(OC)c(S(=O)(=O)NCC2CCN(C(=O)C(=O)c3cccs3)CC2)c1	none
N#C/C(=C/c1ccc(-c2ccc(S(N)(=O)=O)cc2)o1)C(=O)Nc1ccccc1	KLK7 zymogen act 26.9 | KLK7 act conf 16.5 | EDANS-DABCYL int inactive | EDANS interf inactive
COC(=O)[C@H](C(C)C)N(Cc1cn(Cc2ccccc2)nn1)S(=O)(=O)c1ccc(F)cc1Br	none
Cc1cc(=O)oc2cc(NS(=O)(=O)c3ccc(F)cc3)ccc12	KLK7 zymogen act 79 | KLK7 act conf 65 | EDANS-DABCYL int 75
C#CCN1CC(N(C)CCCO)CS1(=O)=O (stereo not drawn)	none
CC(=O)N[C@@H]1C[C@@H]2O[C@@H](CO)CC[C@@H]2O[C@@H]1CCc1ccc(C#CC2(O)CCCC2)cc1	none
COc1ccc2sc(C)cc(=O)c2c1	KLK7 zymogen act 51 | KLK7 act conf 37 | EDANS-DABCYL int 43
Nc1[nH]c(C(=O)c2ccc(Br)cc2)c(-c2ccccc2)c1C(=O)NCCc1c[nH]c2ccccc12	none
CCn1cc(C(=O)NCCCN2CCC(C)CC2)c(=O)c2cc(S(=O)(=O)N3CCOCC3)ccc21	none
Cc1cccn2c(=O)c3cc(C(=O)O)n(C)c3nc12	KLK7 zymogen act 21 | KLK7 act conf 49 | EDANS-DABCYL int 48
COC(=O)C1CN(Cc2cn(CCC3OCCO3)nn2)CCS(=O)(=O)N1Cc1ccccc1 (stereo not drawn)	none
Cc1ccc(-c2cn3cccnc3n2)cc1NC(=O)c1ccc(Br)o1	KLK7 zymogen act 21.8 | KLK7 act conf 17.2 | EDANS-DABCYL int 4.9 | EDANS interf inactive
Cc1ccc(OCc2n[nH]c(=S)n2C2CCCCC2)cc1	none
COc1cccc(C(=O)Oc2ccc3ccc(=O)oc3c2)c1	KLK7 zymogen act 93.5 | KLK7 act conf 616.3 | EDANS-DABCYL int 656.0
COc1cc2c(cc1/C=C/C(=O)O)OC(C)C2 (stereo not drawn)	KLK7 zymogen act 64 | KLK7 act conf 64 | EDANS-DABCYL int 74
COc1ccc(C2CC(c3ccncc3)=NN2c2ccc(S(N)(=O)=O)cc2)cc1 (stereo not drawn)	KLK7 zymogen act 91 | KLK7 act conf inactive | EDANS-DABCYL int 8.8
COC(=O)c1ccc(OCC(=O)NC2CCCCCC2)cc1	none
O=C(c1ccc2snnc2c1)N1CCN(c2ccccc2)CC1	none
CS(=O)(=O)Nc1ccc(-c2cn3cccnc3n2)cc1	KLK7 zymogen act 123.3 | KLK7 act conf 38.7 | EDANS-DABCYL int 38.6
CCOc1ccc(/C=C/C(=O)N(C)CC(=O)Nc2cccc(F)c2)cc1OCC	KLK7 zymogen act 106 | KLK7 act conf inactive | EDANS-DABCYL int inactive
COc1ccccc1OCC(=O)NC1CCSc2ccccc21 (stereo not drawn)	none
COc1ccc(/C=C(/CC(=O)NCc2ccc(Cl)cc2)c2nc3ccccc3s2)cc1	KLK7 zymogen act 28.0 | KLK7 act conf 68.3 | EDANS-DABCYL int 57.4 | EDANS interf 2.42
Cc1cc(-c2ccccc2)nc(N(C)C)c1S(C)(=O)=O	none
C[C@H]1[C@H](NCc2cccnc2)CC[C@@]23CCCN2C(=O)CCC[C@@H]13	none (no result: KLK7 zymogen act)
Cc1cc(C)c2nc(N3C(=O)C(O)=C(C(=O)c4ccco4)C3c3ccc(O)cc3)sc2c1 (stereo not drawn)	none
O=S(=O)(c1cccc2ccccc12)N1CCCCC1	none
COC(=O)C1=CN(Cc2ccc(OC)c(OC)c2)C=C(C(=O)OC)C1c1cccc(OC)c1OC	none
COc1ccccc1-c1coc2c(CN3CCN(C)CC3)c(O)ccc2c1=O	KLK7 zymogen act 80 | KLK7 act conf 73 | EDANS-DABCYL int 73
C/C(=N\NC(=O)CC#N)c1cc2ccc(O)cc2oc1=O	KLK7 zymogen act 61 | KLK7 act conf 46 | EDANS-DABCYL int 43
Cc1cc(=O)n2ccccc2c1C#N	KLK7 zymogen act 48 | KLK7 act conf 70 | EDANS-DABCYL int 70
Cc1cc(C)[n+](-c2ccc(C(C)C)cc2)c2[nH]c(=O)[nH]c(=O)c12	KLK7 zymogen act 27 | KLK7 act conf 61 | EDANS-DABCYL int 65
Cc1ccc(/C=C2\Oc3c(ccc(O)c3CN3CCN(CCO)CC3)C2=O)cc1	KLK7 zymogen act 96 | KLK7 act conf 79 | EDANS-DABCYL int 73
COc1ccc(/C=C/C(=O)c2ccc(O)cc2)cc1	KLK7 zymogen act 12.7 | KLK7 act conf inactive | EDANS-DABCYL int inactive
CCOC(=O)C1=CCN(S(=O)(=O)c2ccccc2Br)C1c1ccc(Cl)c(Cl)c1 (stereo not drawn)	none
COc1cc2ccc(=O)oc2c(O)c1OCC=C(C)C	KLK7 zymogen act 148 | KLK7 act conf 152 | EDANS-DABCYL int 151
CCCCn1c(NC(=O)c2ccco2)c(S(=O)(=O)c2ccc(C)cc2)c2nc3ccccc3nc21	none
Fc1c(-c2ccc3ncnc(NCc4cccs4)c3c2)ccc2c1OCO2	none (no result: KLK7 zymogen act)
COc1ccc(N(CC(=O)NCc2ccc(F)cc2)C(=O)c2snc(C(N)=O)c2N)cc1OC	KLK7 zymogen act 15 | KLK7 act conf inactive | EDANS-DABCYL int inactive
CCNC(=O)N1CCN(c2ccc(N3CCN(Cc4ccccc4)[C@H](C)C3)c(C)c2)[C@@H](C)C1	none
COC(=O)C1=C(C)N(Cc2ccccc2C(F)(F)F)C(=NCc2cc(OC)c(OC)c(OC)c2)NC1c1cccc(F)c1 (stereo not drawn)	none
CC(=O)Nc1ccc(S(=O)(=O)Nc2nc3ccccc3nc2-n2ccc(=NC(=O)c3ccccc3)cc2)cc1	KLK7 zymogen act 39 | KLK7 act conf 40 | EDANS-DABCYL int 16 | EDANS interf inactive

Screening data deposited in PubChem BioAssay by The Scripps Research Institute Molecular Screening Center.
